Nrf2 activator = qHTS of Nrf2 Activators | Potency, µM (doses to about 46.1 µM), for the others: at the highest dose activation, hits mostly activators | AREc32 ARE-luciferase reporter (MCF7-derived line), luminescence, 24 h | 410,000 tested, 0.31% active; note: potency is the fitted concentration of half-maximal effect; % of control where 0% means no effect; nearly all actives have a fitted effect of over 65% in size
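AREc32 cells carrying an ARE-driven firefly luciferase reporter were seeded at 1000 cells/well in OPTI-MEM with 5% FBS, then exposed to compound for 24 hr at 37 deg C. Luminescence was read with Steady-Glo after 30 min at RT.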
miR-21 act = qHTS Assay for Modulators of miRNAs and/orActivators of miR-21 | HeLa miR-21 FLuc reporter, luciferase, 48 h | Potency, µM (top dose mostly 38.3 µM), inactives show at the highest dose activity change, positive = activation, usual class: activators | 340,000 tested, under 10 active | AID 2288, 2010;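 note: % of control where 0% means no effect; miR-21 action dims this reporter so a rising signal means less miR-21 action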
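HeLa cells stably expressing CMV-driven firefly luciferase with a downstream miR-21 binding sequence, endogenously expressing miR-21, were treated with titrations (up to about 40uM final) for 48 hours at 37 degree Celsius. Luciferase luminescence was read after lysis.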
Nrf2 inh = Nrf2 qHTS screen for inhibitors; A549 ARE-Fluc reporter, luciferase luminescence, 18-24 h; Potency, µM (top dose mostly 46 µM), without a hit: at the highest dose activity change, negative = inhibition, actives largely listed as inhibitors; 360,000 tested, 2.1% active; AID 504444, 2011; note: potency is the fitted concentration of half-maximal effect; % is set by controls: 0 for no effect and ±100 for the full control effect; nearly all actives have a fitted effect of over 60% in size
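Reporter: ARE-Fluc in A549. Exposure: 18-24 h, 37 °C, 5% CO2, 5% FBS OPTI-MEM. Readouts: fluorescent cytotoxicity (CellTiter-Fluor), then luminescent Nrf2 signal after BugLite.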
A549 tox = Nrf2 qHTS screen for inhibitors: counterscreen for cytotoxicity | A549 ARE-Fluc cells, CellTiter-Fluor viability, 18-24 h | Potency, µM (highest dose often 46 µM), without a hit: top-dose activity change, negative = cytotoxicity, hits mostly inhibitors | 390,000 tested, 0.16% active | AID 504648, 2011; note: potency is the fitted concentration of half-maximal effect; % is set by controls: 0 for no effect and ±100 for the full control effect
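Cytotoxicity counterscreen: CellTiter-Fluor fluorescence was measured in A549 ARE_Fluc cells after 18-24 h of compound exposure in a concentration series. The subsequent BugLite luminescent read reports ARE-luciferase activity.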
p53 reactivator = qHTS assay for re-activators of p53 using a Luc reporter; H1299 p53-A138V BP100-luciferase reporter, luminescence, 24 h; Potency, µM (top dose mostly 92.2 µM), for the others: at the top dose activity change, positive = activation, actives largely listed as activators; 320,000 tested, 0.063% active; AID 504706, 2011; note: potency is the fitted concentration of half-maximal effect; % of control where 0% means no effect; nearly all actives have a fitted effect of over 45% in size
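H1299 (p53-null), stable ts p53-A138V + BP100-Luc; 1000 cells/well, Opti-MEM/10% FBS; cpd 4 pt, 1:5; 24 h, 37 deg C, 5% CO2; detection reagent 10 min RT; luminescence.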
ClpP mod = qHTS Assay for Activators of ClpP | ATP-dependent Clp protease proteolytic subunit (Bacillus subtilis (strain 168)), P80244 | purified B. subtilis ClpP, FRET peptide cleavage, 20 min | Potency, µM (doses to about 57.5 µM), for the others: top-dose activity change, negative = active | 340,000 tested, 1.9% active | AID 651965, 2013; active = well fitted falling curve with a large enough effect; inconclusive = small, poorly fitted or top-dose-only effect; inactive = no such curve, though single readings can be large or run the other way; note: potency is the fitted concentration of half-maximal effect; the source files actives as falling curves though it sought activators and does not explain the sign; nearly all actives have a fitted effect of over 65% in size
Target sequence (P80244 whole entry, looked up): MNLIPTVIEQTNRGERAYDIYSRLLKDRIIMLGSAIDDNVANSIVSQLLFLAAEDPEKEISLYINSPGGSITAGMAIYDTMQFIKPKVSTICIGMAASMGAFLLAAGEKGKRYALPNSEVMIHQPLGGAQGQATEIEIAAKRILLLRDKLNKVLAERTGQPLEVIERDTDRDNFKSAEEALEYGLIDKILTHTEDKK
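FRET quenching reversal measured ClpP activation: 10 microg/mL B. subtilis ClpP at pH 8 with the FRET-FV decapeptide, read at 430 nm after 320 nm excitation. The 20-min minus 0-min signal was scaled between DMSO/no-enzyme wells and ADEP (5.8 microM final).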
An asterisk follows results filed as active; u = inconclusive; x = no result given; [ ] = dose if it differs, or a comment. A selection: hits, their analogues and other compounds. The true share with any hit is near 3.7%. Unless noted, calls come from the whole dose curve; as a rule, active = well fitted curve in the direction sought with a large enough effect; inconclusive = small, poorly fitted or top-dose-only effect, or another doubt; inactive = no such curve, though single readings can be large; an effect the other way counts as inactive or inconclusive.

SMILES	Nrf2 activator	miR-21 act	Nrf2 inh	A549 tox	p53 reactivator	ClpP mod
Nc1nc(CSC(=S)N2CCN(c3ccccc3)CC2)nc(Nc2ccc(F)cc2)n1	4%	11%	21µM*	-3%	-12%	1%
CCOc1ccc(C(=O)Nc2cccc(-c3nc4cc(Cl)cc(Cl)c4o3)c2)cc1	6%	3%	8%	-2%	x	1%
Cc1ccc(OCC(=O)Nc2ccccc2C(=O)OCc2cc(=O)n3nc(C4CC4)sc3n2)cc1	1%	-1%	x	-11%	x	-5%
CCCCNC(=O)CCC(=O)Nc1ccc2nc(N3CCCCC3)cc(C)c2c1	3%	-48%	18%	7%	u	3%
COC(=O)c1ccc2nc(-c3cccc(Br)c3)c(CC3CCCCC3)n2c1	8.9µM*	x	x	x	x	-8%
Cc1ccc(-n2ncc3c(SCc4cccnc4)ncnc32)c(C)c1	3%	5%	4.1µM*	-20%	-2%	x
CC(=O)Nc1ccc(Nc2nc(C)c([N+](=O)[O-])c(Nc3ccccc3)n2)cc1	3%	u	16µM*	u	-3%	1%
COc1ccc(NC(=O)C(=O)NCC(=O)Nc2cc(OC)ccc2OC)cc1	0%	0%	1%	0%	1%	10µM*
COC(CNC(=O)c1ccc2nc(-c3ccccc3)c(-c3ccccc3)nc2c1)OC	0%	2%	16µM*	-15%	0%	x
Cc1ccc(CCNC(=O)c2ccc3c(=O)n(-c4ccc(C)cc4)c(=O)[nH]c3c2)cc1	-1%	-11%	4%[9.27 µM]	-8%	x	-3%
Cc1ccc(OCC(=O)N(Cc2ccco2)C2CCS(=O)(=O)C2)cc1C (stereo not given)	0%	-6%	-13%	3%	x	-1%
O=C(Nc1ccccc1N1CCOCC1)c1cccc2ccccc12	0%	x	x	x	x	-5%
COc1ccc2c(CNCc3cccs3)c(C(=O)O)n(Cc3ccc(F)cc3Cl)c2c1	0%	14%	25%	-17%	x	-6%
Cc1cc(Nc2ccc(F)cc2)n2c(nc3ccccc32)c1C#N	0%	-8%	-13%	-2%	x	-2%
CC(C)NC(=O)CCSc1nc(-c2ccc3c(c2)OCO3)cc(C(F)(F)F)n1	-1%	0%	-11%	-8%	x	4%
CCOC(=O)C1=CCN(S(=O)(=O)c2ccccc2C)C1c1cccc(C)c1 (stereo not given)	1%	x	x	x	x	0%
CSc1ccc(C(=O)C2CCCN(C(=O)CCc3c(C)nn(C)c3C)C2)cc1 (stereo not given)	0%	x	9.2µM*	-17%	x	-3%
CCc1c(C)nc2nc(-c3ccccc3)nn2c1NCc1ccc(C)cc1	-2%	-2%	18µM*	-11%	x	-10%
CN(C)CCNc1ncnc2ccc(-c3ccc4c(c3)OCO4)cc12	x	x	0%	6%	x	x
O=C(N/N=C/c1cc(Br)cc(Br)c1O)c1ccncc1	4%	u	u	1%	1%	x
CCN(CC)C(=O)c1nn(-c2ccccc2)c2c1C1CCC2(C)C1(C)C (stereo not given)	5%	26%	16µM*	-18%	2%	x
O=C(COC(=O)C1(c2ccccc2F)CCCC1)NCc1ccc2c(c1)OCO2	0%	-3%	-2%	-1%	10%	-3%
O=C(NC1CCN(Cc2ccccc2)CC1)c1cccc(S(=O)(=O)Nc2ccc(F)cc2)c1	0%	x	16µM*	u	5%	0%
CC(=O)NC(c1ccccc1)c1nc(-c2cnc3ccccc3c2)cs1 (stereo not given)	4%	x	x	x	x	u
O=C(NC1CCCCC1)C1c2ccccc2OCC(=O)N1Cc1ccccc1 (stereo not given)	-1%	x	x	x	x	-1%
SMILES	Nrf2 activator	miR-21 act	Nrf2 inh	A549 tox	p53 reactivator	ClpP mod
CCCCCCCC(=O)NNC(=O)c1ccc(F)cc1	-1%	-1%	-23%	1%	-3%	-3%
NC(C(=O)O)c1nn[nH]n1 (stereo not given)	x	x	9%	1%	x	x
Cc1nc2sccn2c(=O)c1S(=O)(=O)Nc1cc(Cl)ccc1O	13%	9%	10%	-1%	x	-7%
Cc1ccc(C(=O)Nc2ccc(Br)cc2)cc1S(=O)(=O)NCc1ccccc1	0%	30%	u	u	x	-27%
CCC(=O)N1CCc2cc(Br)cc(S(=O)(=O)N3CCC(C(=O)Nc4cccc(C)c4)CC3)c21	-1%	29%	8.2µM*	-8%	x	-4%
O=C(CSc1nc2ccccc2c(=O)[nH]1)Nc1ccc(C(=O)O)cc1	0%	-1%	1%	0%	0%	x
COc1ccc(C(=O)Cc2nnc(C)s2)cc1	3%	-59%	18%	-3%	u	20µM*
COc1ccc(CNC(=O)c2cc3c(=O)n(C)c4ccccc4c3n2C)c(OC)c1	-1%	-8%	3%	-2%	x	-24%
O=C(Cn1cnc2ccccc2c1=O)N1CCN(Cc2ccccc2)CC1	-1%	-3%	-1%	-1%	-11%	20µM*
O=C(c1nc2nc(-c3ccc(Cl)cc3)cc(C(F)(F)F)n2n1)N1CCOCC1	-1%	-8%	-16%	2%	-11%	18µM*
O=C(c1ccc(Cl)cc1)N1CCN(c2ccc([N+](=O)[O-])c(NCc3cccnc3)c2)CC1	4%	x	26µM*	u	x	1%
COc1ccc(/C=N/Nc2nnc(-c3ncc[nH]3)c3ccccc23)cc1	3%	-36%	-1%	-24%	13%	-8%
CSc1ccc(C(=O)C2CCCN(C(=O)CCn3cncn3)C2)cc1 (stereo not given)	-1%	0%	24%	-2%	6%	1%
O=C(CSc1nnc(-c2ccccc2)c(-c2ccccc2)n1)N1CCOCC1	-1%	-6%	-4%	0%	4%	1%
COCCn1c(SCC(=O)NNC(=O)c2ccccc2)nc2ccccc2c1=O	0%	-3%	1%	-2%	1%	28µM*
CN(CC(=O)Nc1ccc(F)c(Cl)c1)S(=O)(=O)c1cccc2nsnc12	-1%	1%	26µM*	-14%	-6%	4%
N#Cc1c(NC(=O)c2ccccc2Cl)n(Cc2ccccc2)c2nc3ccccc3nc12	5%	-1%	16µM*	u	20%	-30%

Bioassay records as filed in PubChem BioAssay.
